Screening data deposited in PubChem BioAssay by National Center for Advancing Translational Sciences (NCATS).
Shown are actives, neighbours in structure and some others; about 8% of the full set was active somewhere.
KB-3-1 cytotox = KB-3-1 parental cell cytotoxicity; KB-3-1 viability, CellTiter-Glo ATP luminescence, 72 h; Potency, µM (doses to about 46.1 µM), usual class: cytotoxic; 400,000 tested, 1.4% active; AID 1347075; also: % is scaled to controls: 0 for no effect and ±100 for the full control effect; nearly all actives have a fitted effect of over 60% in size
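Cytotoxicity measured as CellTiter-Glo luminescence after 72 h at 37 C. Compound titrations were pinned onto drug-naive KB-3-1 parental adenocarcinoma cells grown in DMEM with 10% FBS, and normalized data fitted to concentration-response curves.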
HT1080 IDH1KD tx = toxicity to HT-1080 IDH1 knockdown cells (counter line); Potency, µM (highest dose often 46.1 µM), for the others: top-dose activity, negative = toxicity, actives largely listed as cytotoxic; HT-1080 IDH1 knockdown viability, ATP luminescence, 48 h; 360,000 tested, 2% active;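 also: 0% = DMSO wells and -100% = cell-free medium wells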
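Assay cells: HT-1080 with IDH1 knockdown, 750 per well, RPMI/5% FBS. Exposure: 48 h at 37 °C following 2 h pre-incubation. Read: CellTiter-Glo luminescence; fitted concentration-response, curve class assigned.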
SW480 rereplic = inducers of DNA re-replication in SW480 colon cancer cells; Potency, µM (top dose mostly 46.1 µM), for the others: at the highest dose re-replication activation, hits mostly activators; AID 624297; 340,000 tested, 1.8% active; SW480 DNA re-replication, Hoechst DNA content imaging, 48 h; also: % of control where 0% means no effect; nearly all actives have a fitted effect of over 55% in size
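Image-based read-out: total Hoechst fluorescence of nuclei (405 nm excitation, 500-530 nm emission), with hits raising the fraction of high-intensity nuclei. SW480 colon cells incubated 48 hr with compounds at 37 C.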
HT1080-NT tox = kills 2HG-producing HT-1080-NT fibrosarcoma cells; HT-1080-NT fibrosarcoma viability, CellTiter-Glo ATP luminescence, 48 h; Potency, µM (highest dose often 46.1 µM), inactives show at the highest dose activity, negative = less viability, usual class: cytotoxic; 360,000 tested, 1.6% active;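 also: NT is the 2HG producing partner of a matched IDH1 knockdown line; 0% = DMSO-treated cells and -100% = media-only wells without cells; nearly all actives have a fitted effect of over 55% in size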
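Compounds were tested in concentration-response format on HT-1080-NT cells for 48 hours at 37 degrees C. Cell viability came from CellTiter-Glo luminescence; curves were classified by r2, response magnitude and activity.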
KB-V1 MDR tox = kills drug-selected multidrug resistant KB-V1 cells; KB-V1 MDR cells viability, CellTiter-Glo, 72 h; Potency, µM (titrated, usually from 46.1 µM), hits mostly cytotoxic; 400,000 tested, 3.4% active; also: % is scaled to controls: 0 for no effect and ±100 for the full control effect; nearly all actives have a fitted effect of over 60% in size
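Drug-selected KB-V1 cells, grown in DMEM lacking phenol red with 10% FBS, receive compound titrations; after three days at 37 degrees C, surviving cell ATP is quantified by CellTiter-Glo luminescence and responses normalized and curve-fitted.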
MCF10A rereplic = induces DNA re-replication in MCF 10a normal breast cells. MCF 10A DNA re-replication, Hoechst nuclear intensity, 48 h. Potency, µM (top dose mostly 46.1 µM), for inactives: top-dose activity, positive = re-replication, actives largely listed as activators. 350,000 tested, 2.9% active. AID 624296; also: % of control where 0% means no effect; nearly all actives have a fitted effect of over 50% in size
* marks the source's active call; other numbers are inactive results; i = inactive; ? = inconclusive; / = not tested or not shown; [ ] = another dose, or the depositor's remark. Calls follow the shape of the dose curve; as a rule, active = well fitted curve in the direction sought with a large enough effect; inconclusive = small, poorly fitted or top-dose-only effect, or another doubt; inactive = no such curve, though single readings can be large; an effect the other way counts as inactive or inconclusive. Potency is read from the fitted curve at half-maximal effect.

SMILES | KB-3-1 cytotox | HT1080 IDH1KD tx | SW480 rereplic | HT1080-NT tox | KB-V1 MDR tox | MCF10A rereplic
O=C(N/N=C/c1ccccn1)c1ccc(Br)o1 | i | -28% | -5% | -22% | i | 19%
Cc1ccsc1/C=N/Nc1nc(=O)[nH]nc1C | ? | 21µM* | 6.5µM* | 23µM* | ? | -3%
COc1ccccc1-n1cnc2cc(NS(=O)(=O)c3ccc(Br)cc3)ccc21 | i | ? | 14% | -15% | 12µM* | ?
CC1CCCC(NC(=S)Nc2ccc(SC(F)F)cc2)C1C (stereo not drawn) | 18µM* | ? | ? | ? | 23µM* | ?
O=[N+]([O-])c1cccnc1S(=O)(=O)c1ccccc1 | ? | 18µM* | 9.2µM* | 12µM* | ? | 2.9µM*
CCS(=O)(=O)n1nc(-c2ccco2)nc1N | i | 3% | -4% | 5% | i | 12%
O=C(NNC1=C(C(=O)C(F)(F)F)CCC1)c1ccccc1Cl | ? | ? | ? | 15µM* | ? | ?
COc1ccc(-n2ncc3c(N4CCN(c5cc(C)ccc5C)CC4)ncnc32)cc1 | i | 2% | -10% | -1% | i | 2%
O=C(c1cc2ccccc2cc1O)N1CCCC(C(F)(F)F)C1 (stereo not drawn) | i | -5% | -1% | -6% | i | ?
Cc1ccc(C)c2sc(N3CCN(C(=O)c4ccc([N+](=O)[O-])o4)CC3)nc12 | ? | ? | ? | ? | ? | 9.2µM*
CC(C)(C)N1C(=O)c2ccc(C(=O)Nc3ccc(O)cc3)cc2C1=O | ? | ? | ? | ? | 8.2µM* | ?
Clc1cccc(CN2CCN(Cc3ccco3)CC2)c1 | i | 19% | 8% | 6% | i | -4%
Cc1nc([N+](=O)[O-])c(C(=O)OCc2ccccc2F)n1C | i | -2% | 0% | -1% | i | -9%
COc1ccc(NC(=O)c2cccc(Oc3ccccc3)c2)cn1 | 8.2µM* | 3.7µM* | ? | 5.2µM* | ? | ?
COCCNC(=O)c1onc(CSc2ccc(F)cc2)c1C(=O)NCCOC | i | 1% | ? | 0% | i | 3%
O=C(CCN1CCC(c2ccccc2)C1)c1ccc2c(c1)OCCO2 (stereo not drawn) | i | 18µM* | ? | 4.6µM* | i | 13µM*
CCc1ccc(CNC(=O)c2ccc3c(c2)N=C(C)c2cc(C)ccc2S3)cc1 | ? | / | / | / | i | /
COc1cc(OC)c(-c2oc3ccccc3c(=O)c2O)c(OC)c1 | 8.2µM* | ? | 16µM* | ? | ? | ?
Cc1ccc(N(C(=O)c2ccccn2)C(C(=O)NC2CCCCC2)c2ccncc2)cc1 (stereo not drawn) | ? | -1% | -20% | 4% | i | 7%
c1ccc(N2CCOCCOCCOCCOCCOCC2)cc1 | i | 9% | -1% | 1% | i | -3%
CCc1cc(=O)n2[nH]c(-c3ccccc3)c(-c3ccccc3)c2n1 | ? | ? | 21µM* | ? | i | ?
CCn1c(-c2ccc(C)cc2)n[nH]c1=S | ? | -1% | -2% | -2% | 18µM* | -6%
CCOc1cc(C(=O)NCc2ccc(C)cc2)ccc1OCC(=O)N1CCOCC1 | i | 3% | 5% | 5% | i | -6%
COc1ccccc1CNc1ncnc2sccc12 | ? | -24% | -5% | ? | 5.2µM* | 19%
CC(C)OC(=O)NC(C)(C)COC(=O)Nc1cccc(Cl)c1 | ? | -18% | -7% | -24% | 9.2µM* | 1%
SMILES | KB-3-1 cytotox | HT1080 IDH1KD tx | SW480 rereplic | HT1080-NT tox | KB-V1 MDR tox | MCF10A rereplic
O=P(O)(OCc1ccccc1)OCc1ccccc1 | i | 8% | -16% | 29% | i | -27%
CCNC(=O)/C(C#N)=C/c1c(N2CC(C)OC(C)C2)nc2ccccn2c1=O (stereo not drawn) | i | 17% | 12% | 24% | ? | 13%
COc1ccc(C(=O)NC(c2ccc(OC)c(OC)c2)c2cc(Cl)c3cccnc3c2O)cc1 (stereo not drawn) | i | / | / | / | i | /
O=CNc1cc(-c2ccc(C(=O)NC3CC3)cc2)cn2c(-c3ccc(F)cc3)cnc12 | i | 8.2µM* | / | ? | ? | /
Cc1cccc(N2C(=O)CN=C2Nc2nc(C)cc(C)n2)c1 | i | 3% | 4% | 7% | i | -10%
CC(=O)NC1(c2ccccc2)CCN(c2cc(C)nc(-c3ccccc3)n2)CC1 | i | 1% | -26% | -7% | i | 5%
O=C(NC1CC1)c1ccc(S(=O)(=O)NC2CCCCCC2)cc1 | i | -28% | -3% | -3% | 16µM* | 29%
CCN(C(=O)CSc1nc2ccc(OC)cc2[nH]1)C1CCS(=O)(=O)C1 (stereo not drawn) | i | 2% | -3% | 10% | i | -2%
Cc1cc(N2CCN(C(C(=O)NC3CCCC3)c3ccc(-c4ccccc4)cc3)CC2)c2ccccc2n1 (stereo not drawn) | ? | -17% | / | -27% | 21µM* | /
O=C(NNC1CC(=O)N(c2ccccc2)C1=O)c1ccc(COc2ccccc2Cl)o1 (stereo not drawn) | i | -1% | -2% | 2% | i | 13%
O=C(c1ccccn1)N1CCN(S(=O)(=O)c2ccc3ccccc3c2)CC1 | i | 2% | ? | 3% | ? | 3%
Cc1ccccc1OCCCCn1nnc2sc3c(c2c1=O)CCC(C)C3 (stereo not drawn) | i | / | / | / | i | /
Cc1ccc(-c2csc(/C(C#N)=C/Nc3ccccc3SC(F)(F)F)n2)cc1 | i | 8% | -1% | 14% | i | 9%
CCCc1cc(=O)[nH]c(SCc2ccccc2)n1 | i | -3% | 0% | -12% | i | 1%
COc1ccc(-c2nc3c(c(=O)[nH]c(=O)n3Cc3ccccc3)n2Cc2ccccc2)cc1 | ? | ? | 3% | ? | 3.7µM* | ?
CCCCNC(=O)CO/N=C(\C)c1cc2ccccc2o1 | i | 5% | 17% | 5% | 16µM* | 25%
Cc1nc(-c2ccccn2)sc1C(=O)Nc1ccc(Cl)c(Cl)c1 | i | 1% | 0% | -8% | 18µM* | 6%
Clc1ccccc1-c1nnc2sc(CCc3ccccc3)nn12 | i | 2% | 5% | 5% | ? | 29%
